In PubChem BioAssay:
Active and inactive are the calls of the source.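 The calls were made as follows: active = visually confirmed hit in the image check and inhibition above 20%; inconclusive = visually confirmed hit but inhibition not above 20%; inactive = no visual hit in the image check.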

Test: inhibitors of E-selectin induction by TNFa, primary screen, imaging, HUVEC, immunofluorescence, MLSMR starter and 10KST1 sets (AID 487);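 as to inhibition: signal is fraction of cell area covered by stained E-selectin grains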;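 as to nuclei count: 100% = median nuclei count of all wells on the same plate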
Details: HUVEC TNFalpha-induced E-selectin immunofluorescence imaging, at 2 µM; inhibition: stronger effect = higher value; nuclei count: measured here: cell number, toxicity
In the case of `COc1ccc(C)cc1NC(=O)CN1CCN(S(=O)(=O)c2ccc(Cl)cc2)CC1`, the nuclei count is reported as 98.9% and the inhibition is reported as -76.7% (inactive).
For `COc1cccc(C(=O)Nc2c(C(N)=O)oc3ccccc23)c1`, the inhibition was -34.6% (inactive) and the nuclei count was 121%.
In the case of `O=C(CC(Cc1ccccc1)C(=O)O)NCCc1ccc2c(c1)OCO2` (stereo not drawn), the nuclei count is reported as 145% and the inhibition is reported as -161% (inactive).
With `CC(=O)c1cccc(NC(=O)CCNS(=O)(=O)c2cccc3nsnc23)c1` the nuclei count was 107% and the inhibition was -46.7% (inactive).
For `COc1ccc(-n2c(=O)cc(N3CCN(Cc4ccccc4)CC3)[nH]c2=O)cc1`, the nuclei count was 108% and the inhibition was 26.6% (inactive).
In the case of `Cc1cc(N2C(=O)C(O)=C(C(=O)c3ccc(C)o3)C2c2cccs2)no1` (stereo not drawn), the nuclei count is reported as 103% and the inhibition is reported as 12% (inactive).
With `COC(=O)C1=C(C)NC(C)=C(C(=O)OC)C1C(=O)OC1CCCCC1=O` (stereo not drawn) the inhibition was 61.1% (active) and the nuclei count was 80.2%.
With `O=C(Cc1cccs1)Nc1ccccc1NC(=O)Cc1cccs1` the nuclei count was 88.2% and the inhibition was 7.1% (inactive).
For `CCOC(=O)c1cc2c(=O)n3ccccc3nc2n(CCCOC)c1=NC(=O)C(C)(C)C`, the inhibition was -203% (inactive) and the nuclei count was 95.3%.
In the case of `CCOC(=O)c1cc(-c2ccco2)nc2c1c(C)nn2CCC#N`, the nuclei count is reported as 146% and the inhibition is reported as -15.3% (inactive).
For `Cc1cc(C)c(C#N)c(SCC(=O)Nc2ccc(S(=O)(=O)Nc3onc(C)c3C)cc2)n1`, the inhibition was -59.1% (inactive) and the nuclei count was 122%.
In the case of `O=c1c2nnn(Cc3ccc(Cl)cc3)c2ncn1Cc1ccc(F)cc1`, the nuclei count is reported as 111% and the inhibition is reported as -19.2% (inactive).
With `Cc1ccc2c(c1)CCCN2C(=O)C1CCCO1` (stereo not drawn) the inhibition was -84.4% (inactive) and the nuclei count was 86.9%.
With `CC1(C)NC(=O)N(CC(O)COc2ccc(-c3ccccc3)cc2)C1=O` (stereo not drawn) the nuclei count was 125% and the inhibition was -18.2% (inactive).
